Screening results from PubChem BioAssay.
HT1080NT lethal: kills 2HG-producing HT-1080-NT fibrosarcoma cells | Potency, µM (series often up to 46.1 µM), for the others: at the top dose activity, negative = less viability, most hits filed as cytotoxic | 360,000 compounds, 1.6% hits | HT-1080-NT fibrosarcoma viability, CellTiter-Glo ATP luminescence, 48 h;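 note: NT is the 2HG producing partner of a matched IDH1 knockdown line; potency is the fitted concentration of half-maximal effect; 0% = DMSO-treated cells and -100% = media-only wells without cells; nearly all actives have a fitted effect of over 55% in size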
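Compounds were tested in concentration-response format on HT-1080-NT cells for 48 hours at 37 degrees C. Cell viability came from CellTiter-Glo luminescence; curves were classified by r2, response magnitude and activity.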
HT1080 IDH1KD tx: toxicity to HT-1080 IDH1 knockdown cells (counter line) | HT-1080 IDH1 knockdown viability, ATP luminescence, 48 h | Potency, µM (highest dose often 46.1 µM), without a hit: top-dose activity, negative = toxicity, actives largely listed as cytotoxic | 360,000 compounds, 2% hits | AID 686971;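 note: potency is the fitted concentration of half-maximal effect; 0% = DMSO wells and -100% = cell-free medium wells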
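% activity derives from luminescence (CellTiter-Glo), normalised to DMSO and no-cell wells. HT-1080-IDH1KD cells, 750/well, had 48 h compound exposure at 37 °C.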
IL1B secr inh: blocks inflammasome-driven IL-1 beta release; activity change, % at 57.5 µM; THP-1 LPS/ATP IL-1B secretion, AlphaLISA, 16 h; active compounds read low; 360,000 compounds, 4.7% hits; AID 743279; in the data active = activity change below about -50%; inconclusive = mostly about -30% to -49%
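THP-1 cells pretreated 1 hr with compounds (up to 57.5 uM final), then stimulated with LPS (250 ng/mL final) plus ATP (1.25 mM final); secreted IL-1B measured by AlphaLISA after 16 hr, decreased signal indicating inhibition.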
DT40 TDP1 CPT: DT40-hTDP1 cell growth loss with CPT; 420,000 compounds, 12% hits; Potency, µM (series often up to 46.2 µM), for the others: at the highest dose activity change, negative = growth inhibition, actives largely listed as inhibitors; AID 686979; chicken DT40 Tdp1-/-;hTDP1 cells + 20 nM CPT, ATP luminescence, 48 h; note: potency is the fitted concentration of half-maximal effect; nearly all actives have a fitted effect of over 55% in size
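Chicken DT40 Tdp1-/- cells complemented with human TDP1, 400 cells/well, exposed to compounds plus 20 nM camptothecin for at least 48 h at 37 C; viability read as ATP content by CellTiter-Glo luminescence.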
DT40 TDP1 no CPT: qHTS for Inhibitors of human tyrosyl-DNA phosphodiesterase 1 (TDP1): qHTS in cells in absence of CPT. 420,000 compounds, 15% hits. Potency, µM (series often up to 46.2 µM), for inactives: at the top dose activity change, negative = growth inhibition, usual class: inhibitors. DT40 Tdp1-/- hTDP1 cells, no CPT, ATP luminescence, 48 h. AID 686978, 2013; note: potency is the fitted concentration of half-maximal effect; nearly all actives have a fitted effect of over 55% in size
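Seeded 400 DT40-hTDP1 cells/well (vehicle DMSO, no 20 nM CPT); pinned compounds; ≥48 hr at 37 °C; CellTiter-Glo luminescence as viability measure.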
Active calls of the source: *; i = inactive; ? = inconclusive; · = no result given. Only some compounds are listed: those with a hit (about 19% of all), similar ones and a draw of the others. Unless noted, calls come from the whole dose curve; as a rule, active = well fitted curve in the direction sought with a large enough effect; inconclusive = small, poorly fitted or top-dose-only effect, or another doubt; inactive = no such curve, though single readings can be large; an effect the other way counts as inactive or inconclusive. Unless noted, % is set by controls: 0 for no effect and ±100 for the full control effect.

SMILES	HT1080NT lethal	HT1080 IDH1KD tx	IL1B secr inh	DT40 TDP1 CPT	DT40 TDP1 no CPT
O=C(CSc1nc(-c2ccco2)cc(C(F)(F)F)n1)N1CCN(Cc2ccccc2)CC1	24.4%	-3.3%	-14.7	?	?
Cc1ccc(/C=C/C(=O)N2CCN(Cc3ccccc3)CC2)o1	1.4%	-0.3%	-26.2	?	?
CC(C)C[C@@H](CSc1ccccc1)N1CCN(CCc2ccccc2)CCC1=O	-11.7%	-14.0%	17.5	?	20.6µM*
CN(C(=O)C1CCC(=O)N(CCCN2CCCC2=O)C1)C(C1CC1)C1CC1 (centres undefined)	15.4%	18.5%	9.2	5.4%	3.6%
O=C1/C(=C/c2ccncc2)SC(=S)N1N1CCOCC1	-1.0%	-13.9%	-8.1	13µM*	?
O=C(NCC(c1cccnc1)N1CCN(c2ccccc2F)CC1)c1ccc(F)cc1 (centres undefined)	·	·	·	14.6µM*	20.6µM*
COc1cccc(N2CCN(c3c(C#N)c(C(F)(F)F)nn3C)CC2)c1	-11.9%	-17.0%	-50.6*	23.1µM*	8.2µM*
CCOC(=O)C(=CNc1ccc(C(F)(F)F)cc1)C(=O)OCC	10.1%	-1.5%	-13.5	3.6%	-32.5%
CC(N)c1csc(Nc2ccc(C(=O)c3ccccc3)cc2)n1 (centres undefined)	?	-29.3%	-52.0*	?	?
CCc1ccccc1NC(=O)CCC(=O)N1CCN(C(C)=O)CC1	3.8%	6.0%	27.0	-2.9%	6.1%
C=C(C)CC(c1ccccc1)N(C(C)=O)c1ccco1 (centres undefined)	-3.0%	0.2%	32.8	2.4%	-11.8%
Cc1ccc(CNC(=O)Cc2noc3ccccc23)cc1	-7.4%	-13.4%	-10.8	23.1%	?
CCCC/C=C/[C@H](c1ccccc1)[C@H](CO)Cc1cccnc1	0.0%	9.6%	-11.1	?	16.4µM*
COc1ccccc1N1CCN(C(=O)c2ccc(S(=O)(=O)N3CCCCCC3)cc2)CC1	-10.2%	-11.4%	-9.2	?	?
COc1ccc(NC(=O)N2CCCC3(CCN(C(=O)c4cnccn4)CC3)C2)cc1	·	·	·	2.5%	-10.6%
c1ccc(C[n+]2csc3ccccc32)cc1	?	?	-53.0*	1.03µM*	1.03µM*
CC(=O)C[n+]1cccc2cc(Cl)ccc21	·	·	·	-19.3%	-28.1%
O=C(/C=C/c1ccccc1)NCCc1ccccc1	0.7%	15.7%	11.9	9.2µM*	11.6µM*
CN1C(=O)[C@H]2[C@@H](c3ccccc3)N[C@]3(CCCN(Cc4ccc(F)cc4)C3=O)[C@H]2C1=O	-4.8%	-1.2%	?	-4.0%	-23.3%
C(=C\c1ccco1)/c1nc2ccccc2[nH]1	-19.1%	-22.7%	36.7	?	23.1µM*
O=C(NC1CCCC1)c1ccc2c(c1)N(Cc1ccc(C(F)(F)F)cc1)C(=O)c1ccccc1S2	·	·	·	20.6µM*	9.2µM*
CC(C(=O)N(C)Cc1cccc(F)c1)N1CCN(S(=O)(=O)c2ccc3c(c2)OCCCO3)CC1 (centres undefined)	1.3%	-0.8%	-59.0*	?	?
COCCCNC1=C(Cl)C(=O)c2ccccc2C1=O	?	-7.7%	-6.7	?	?
O=c1[nH]cnc2n[nH]nc12	·	·	·	-7.7%	?
COCCn1c(SCC(=O)NCc2ccc3c(c2)OCO3)nc2ccccc2c1=O	3.4%	1.0%	-5.2	-15.4%	-26.0%
SMILES	HT1080NT lethal	HT1080 IDH1KD tx	IL1B secr inh	DT40 TDP1 CPT	DT40 TDP1 no CPT
COc1ccc(CNc2nc3ccccc3n2C(C)C)cc1	7.3%	-1.4%	4.4	-6.9%	2.2%
O=C(CC(=O)NCc1ccc(Cl)cc1)NCc1ccc(Cl)cc1	?	-10.0%	1.0	2.2%	-2.1%
CCCCOCCCNC(=O)C[C@@H]1C[C@@]2(C(=O)OC)CCCCC=C2N(Cc2ccccc2)C1=O	-0.3%	13.3%	-8.1	18.4µM*	13µM*
CC(C)(C)C1CCC(CN2CCC(CN3C(=O)C(=O)NC[C@@H]3Cc3ccccc3)CC2)CC1 (some centres undefined)	0.1%	5.1%	-56.4*	?	?
CCC(c1nnnn1-c1ccc2c(c1)OCCO2)N1CCN(C)CC1 (centres undefined)	18.8%	6.4%	10.7	7.3%	-22.6%
Cc1ccc(C(=O)NCCN2CCC(n3c(=O)[nH]c4ccccc43)CC2)cc1C	-21.4%	-19.7%	·	?	?
FC(F)Oc1ccc(NC(=S)N2CCc3ccccc32)cc1	-8.5%	-12.0%	-61.4*	-6.8%	?
Cc1cc(S(=O)(=O)NCc2ccc(N3CCN(C)CC3)cc2)c(C)s1	10.4%	12.5%	-12.4	?	20.6µM*
Cc1ccccc1C(=O)NCC(=O)OC(C)C(=O)NCc1ccco1 (centres undefined)	2.1%	0.1%	-9.1	0.2%	4.6%
CCOC(=O)c1c(S(=O)(=O)N2CCCC(C(=O)Nc3cccc(Cl)c3)C2)c(C)n(C)c1C (centres undefined)	·	·	·	9.2µM*	?
N#Cc1cccc(NC(=O)CN2CCN(Cc3ccccc3)CC2)c1	13.4%	21.6%	-6.9	-1.1%	-18.4%
Cc1ccc(-c2nc3ncccn3c2NC2CCCC2)o1	4.6%	0.1%	2.8	-8.3%	?
Cc1cccc(N2CCN(C3=NC(=O)C(Cc4ccccc4)S3)CC2)c1 (centres undefined)	-2.2%	2.5%	-4.0	?	14.6µM*
Cc1ccc(S(=O)(=O)NC(C)CCc2ccccc2)cc1C(N)=O (centres undefined)	-1.3%	-3.2%	38.3	?	18.4µM*
O=C(Nc1ccncc1)c1ccc2c(c1)OCCO2	0.8%	-10.3%	2.3	?	?
